# Active and inactive are the calls of the source.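 The calls were made as follows, unless noted: active = mean inhibition above 46.68%, the untreated control wells mean plus 3 SD; inactive = the rest.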
# Assays:
# [1] = molecular target: Nuclear receptor coactivator 1 (Homo sapiens) (UniProt Q15788); experiment: SRC1 coactivator transcriptional activity inhibitors, confirmation, cell-based, luminescence, quadruplicate (AID 588820); conditions: HEK293 GAL4-SRC1 luciferase reporter, at 3.6 µM, hits give high values;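 also: 0% = DMSO wells and 100% = gossypol 36 µM treated wells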
# [2] = VP16 transactivation inhibitors, counter-screen for SRC1 inhibitor project, cell-based, luminescence, high throughput (AID 588824; in the data active = inhibition above about 25%); conditions: cell-based VP16 transactivation luciferase luminescence; at 3.6 µM; hits give high values
# Nuclear receptor coactivator 1 (Homo sapiens), sequence (Q15788 whole entry, looked up, the tested form may be a part): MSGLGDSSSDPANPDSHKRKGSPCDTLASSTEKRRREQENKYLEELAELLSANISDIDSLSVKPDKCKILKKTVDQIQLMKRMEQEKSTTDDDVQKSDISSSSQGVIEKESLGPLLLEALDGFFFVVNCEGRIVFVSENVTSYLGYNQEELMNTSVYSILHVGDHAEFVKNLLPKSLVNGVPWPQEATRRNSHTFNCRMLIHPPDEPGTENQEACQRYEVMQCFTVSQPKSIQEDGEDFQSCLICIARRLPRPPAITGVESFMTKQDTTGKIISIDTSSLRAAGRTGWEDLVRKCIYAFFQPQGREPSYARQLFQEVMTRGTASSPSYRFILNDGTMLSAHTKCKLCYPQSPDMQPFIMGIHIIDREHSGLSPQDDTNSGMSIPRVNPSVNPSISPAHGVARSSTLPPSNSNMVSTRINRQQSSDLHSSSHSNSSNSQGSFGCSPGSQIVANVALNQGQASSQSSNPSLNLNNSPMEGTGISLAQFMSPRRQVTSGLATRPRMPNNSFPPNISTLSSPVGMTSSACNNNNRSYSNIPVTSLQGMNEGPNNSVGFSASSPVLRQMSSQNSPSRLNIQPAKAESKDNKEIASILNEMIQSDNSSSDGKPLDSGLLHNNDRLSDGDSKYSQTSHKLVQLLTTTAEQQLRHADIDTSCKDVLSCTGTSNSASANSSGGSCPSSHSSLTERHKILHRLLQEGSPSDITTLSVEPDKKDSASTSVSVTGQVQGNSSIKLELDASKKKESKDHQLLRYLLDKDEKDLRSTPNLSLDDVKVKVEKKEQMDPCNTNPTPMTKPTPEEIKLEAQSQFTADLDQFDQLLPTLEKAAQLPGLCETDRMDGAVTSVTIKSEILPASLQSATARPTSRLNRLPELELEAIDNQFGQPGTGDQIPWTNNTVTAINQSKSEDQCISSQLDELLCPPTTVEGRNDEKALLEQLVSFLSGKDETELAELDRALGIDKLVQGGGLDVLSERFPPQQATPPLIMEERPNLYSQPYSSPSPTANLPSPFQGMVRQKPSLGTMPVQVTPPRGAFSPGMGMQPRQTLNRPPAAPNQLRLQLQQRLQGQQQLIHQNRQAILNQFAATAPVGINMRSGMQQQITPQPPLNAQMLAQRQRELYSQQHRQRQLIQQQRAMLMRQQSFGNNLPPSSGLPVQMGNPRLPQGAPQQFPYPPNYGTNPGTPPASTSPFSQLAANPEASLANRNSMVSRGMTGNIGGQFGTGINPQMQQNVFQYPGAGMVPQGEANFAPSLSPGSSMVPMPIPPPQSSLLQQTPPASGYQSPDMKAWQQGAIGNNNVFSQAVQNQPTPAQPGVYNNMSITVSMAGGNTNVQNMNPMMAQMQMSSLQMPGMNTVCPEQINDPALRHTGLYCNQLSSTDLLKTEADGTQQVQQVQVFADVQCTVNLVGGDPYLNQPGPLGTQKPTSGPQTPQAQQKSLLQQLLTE
Structure (SMILES),inhibition [1],inhibition [2]
COc1cccc(C=NNC(=O)c2ccncc2)c1O,7.89% (inactive),10.7% (inactive)
CCN1CCN(S(=O)(=O)c2cc(OCC(=O)NC3CCCCC3)c(C)cc2Cl)CC1,-7.06% (inactive),31.1% (active)
S=C(NC1CCCCC1)N1CCOCCOCCN(C(=S)NC2CCCCC2)CCOCCOCC1,7.13% (inactive),7.75% (inactive)
c1ccc(-c2cc(N3CCCCC3)nc(-c3ccccc3)n2)cc1,-21.1% (inactive),-2.43% (inactive)
Cc1csc(NC(=O)c2cc(-c3ccccc3)nc3ccccc23)n1,7.56% (inactive),1.79% (inactive)
N#CC1(NC(=O)CSc2nnc(-c3ccccc3F)o2)CCCCC1,-24.1% (inactive),-10.4% (inactive)
O=C(CCCCC(=O)NN=Cc1ccccc1O)NN=Cc1ccccc1O,37.3% (inactive),39% (active)
O=C(c1ccccc1Sc1ccccc1[N+](=O)[O-])N1CCCCC1,10.1% (inactive),14.3% (inactive)
O=C(COc1ccccc1-c1ccccc1)N/N=C/c1ccncc1,-7.29% (inactive),13.6% (inactive)
CCOC(=O)N1CCN(Cc2nc(Cc3cccc(C(F)(F)F)c3)no2)CC1,-24.9% (inactive),-12.2% (inactive)
Cc1ccc(C(=O)NC2CCCc3c2cnn3-c2ccc(F)cc2F)cn1 (stereo not given),-17.5% (inactive),27.2% (active)
O=C(COc1ccc(F)cc1Cl)Nc1ccc(N2CCOCC2)cc1N1CCOCC1,-16.6% (inactive),2.25% (inactive)
Cc1csc2ncnc(NCCc3ccccn3)c12,-2.8% (inactive),21.8% (inactive)
COc1ccc(N2CCN(C(=O)c3ccc(CS(=O)c4cccc(C)c4)o3)CC2)cc1 (stereo not given),-16.2% (inactive),-2.71% (inactive)
O=C(CSc1nc2ccccc2[nH]1)Nc1cccc(S(=O)(=O)N2CCOCC2)c1,3.06% (inactive),-4.53% (inactive)
COC(=O)c1ccc2c(c1)NC(=O)c1ccccc1S2,-8.66% (inactive),-1.54% (inactive)
CCOC(=O)c1ccc(NC(=O)c2ccc(CN3CCc4ccccc4C3)cc2)cc1,-48.8% (inactive),30.4% (active)
NS(=O)(=O)c1ccc(Nc2nc(-c3cccnc3)cs2)cc1,15.8% (inactive),11.7% (inactive)
Fc1cccc(Cl)c1Cn1nnc2c(NCc3ccncc3)ncnc21,-0.7% (inactive),4.51% (inactive)
CCc1ccc(CN(C)C(=O)C2CCC(=O)N(CC3CCCCC3)C2)cc1 (stereo not given),-5.12% (inactive),2.92% (inactive)
CC(=O)Nc1ccc(NC(=O)C2Cc3c(-c4ccco4)ccnc3O2)cc1 (stereo not given),3.04% (inactive),8.12% (inactive)
C/C(=N\N=C1\NC(=O)C(CC(=O)O)S1)c1ccccn1 (stereo not given),-1.33% (inactive),-8.7% (inactive)
CCOC(=O)N1CCN(CC(=O)Nc2ccc(F)c(F)c2)CC1,-18.7% (inactive),-4% (inactive)
COc1cc(C(c2sc3nc(C)nn3c2O)N2CCc3ccccc3C2)cc(OC)c1OC (stereo not given),-4.8% (inactive),-0.57% (inactive)
O=C1CC2(CCCC2)CC(=O)N1CCCCN1CCN(c2ncccn2)CC1,0.34% (inactive),2.87% (inactive)

Structure (SMILES),inhibition [1],inhibition [2]
Cc1ccccc1CN1CCN(C(=O)CC(C)C)CC1,-18.4% (inactive),-7.73% (inactive)
COc1ccc(C(=O)Oc2ccc(/C=N/NC(=O)c3ccccc3OC)cc2[N+](=O)[O-])cc1,-11.5% (inactive),-0.66% (inactive)
CC(C)Cn1c(N)c(C(=O)COC(=O)CC23CC4CC(CC(C4)C2)C3)c(=O)n(C)c1=O,6.72% (inactive),34.8% (active)
O=C(NNC(=O)c1ccccc1O)c1ccc(Cl)c(S(=O)(=O)N2CCc3ccccc32)c1,8.03% (inactive),14.9% (inactive)
Cc1cnccc1NC(=O)c1cccs1,-0.39% (inactive),0.67% (inactive)
Cc1ccc(C)c(S(=O)(=O)N2CCN(C(=O)C3CCN(C(=O)c4ccc(F)cc4)CC3)CC2)c1,-10.9% (inactive),1.93% (inactive)
Cc1ccc(-c2c[n+]3c(n2-c2ccccc2)CCC3)cc1,10.5% (inactive),20.3% (inactive)
COc1ccc(Nc2cc(C)nc(NCc3ccccc3)n2)cc1,12.3% (inactive),23.2% (inactive)
COc1cc2c(cc1OC)CN(C(=O)c1cc(S(=O)(=O)N3CCOCC3)ccc1C)CC2,1.45% (inactive),7.41% (inactive)
C/C(=N\NC(=O)C(C)Oc1ccc([N+](=O)[O-])cc1)c1ccccn1 (stereo not given),-226% (inactive),45.6% (active)
CC(Oc1ccccc1)C(=O)N1CCC2(CC1)CC(=O)c1ccccc1O2 (stereo not given),5.89% (inactive),3.37% (inactive)
Cc1sc(NC(=O)c2ccco2)c(C(c2cccnc2)N2CCC(C)CC2)c1C (stereo not given),-5.49% (inactive),26.1% (active)
CCc1noc(C)c1C(=O)Nc1ccccc1N1CCOCC1,-11% (inactive),1.51% (inactive)
COc1ccc(C(=O)NNC(=O)C(=O)N2CCCCC2)cc1OC,-5.24% (inactive),-0.82% (inactive)
CN(C)/C=C/C(=O)c1ccn(S(=O)(=O)c2ccccc2)c1,-2.09% (inactive),-2.37% (inactive)
O=C(Nc1nc(-c2ccccn2)cs1)c1cccc(S(=O)(=O)N2CCOCC2)c1,25% (inactive),20% (inactive)
Cc1ccc(NS(=O)(=O)c2ccc(C(=O)NC3CCN(Cc4ccccc4)CC3)cc2)cc1,-9.12% (inactive),24.2% (inactive)
COc1ccc(NC(=O)NNC(=O)COc2ccc3ccccc3c2)cc1OC,14% (inactive),8.08% (inactive)
COc1ccc(Cc2nnc(NC(=O)c3cc(OC)c(OC)c(OC)c3)s2)cc1OC,-22.8% (inactive),-17.4% (inactive)
Cc1cccc(N2CCN(S(=O)(=O)c3cc(-c4cc(C)no4)ccc3C)CC2C)c1 (stereo not given),-10.5% (inactive),33.8% (active)
CCOCCOC(=O)c1[nH]c2c(c1C)C(=O)CC(c1cc(OC)c(OC)c(OC)c1)C2 (stereo not given),-15.9% (inactive),13.5% (inactive)
Fc1cccc(CSc2nnc3ccc(-c4ccncc4)nn23)c1,21.7% (inactive),9.73% (inactive)
Cc1cc(OCC(O)CN2CCc3ccccc3C2)cc(C(C)C)c1 (stereo not given),-16.6% (inactive),-6.97% (inactive)
COc1ccc(C(O)(C(C)C)C(CN2CCOCC2)c2ccc(Cl)cc2)cc1 (stereo not given),16.2% (inactive),13.8% (inactive)
Cc1ccc2nc(C)c3c(c2c1)N(c1ccc(F)cc1)CC3,16.4% (inactive),30.5% (active)

# Source: PubChem BioAssay
